Screening data: PubChem BioAssay, National Center for Advancing Translational Sciences (NCATS)
HT1080-NT tox = kills 2HG-producing HT-1080-NT fibrosarcoma cells | HT-1080-NT fibrosarcoma viability, CellTiter-Glo ATP luminescence, 48 h | Potency, µM (highest dose often 46.1 µM), inactives show at the top dose activity, negative = less viability, usual class: cytotoxic | 360,000 tested, 1.6% active;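 note: NT is the 2HG producing partner of a matched IDH1 knockdown line; 0% = DMSO-treated cells and -100% = media-only wells without cells; nearly all actives have a fitted effect of over 55% in size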
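Compounds were tested in concentration-response format on HT-1080-NT cells for 48 hours at 37 degrees C. Cell viability came from CellTiter-Glo luminescence; curves were classified by r2, response magnitude and activity.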
SW480 rerep = induces DNA re-replication in SW480 colon adenocarcinoma cells; SW480 DNA re-replication, Hoechst DNA content imaging, 48 h; Potency, µM (top dose mostly 46.1 µM), for the others: at the highest dose re-replication activation, most hits filed as activators; 340,000 tested, 1.8% active; AID 624297; note: % of control where 0% means no effect; nearly all actives have a fitted effect of over 55% in size
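Image-based DNA-content assay: after two days of treatment, nuclei were labelled with the DNA dye Hoechst and imaged, and hits were compounds raising the count of nuclei showing high fluorescence intensity.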
KB-3-1 tox = KB-3-1 parental cell cytotoxicity; KB-3-1 viability, CellTiter-Glo ATP luminescence, 72 h; 400,000 tested, 1.4% active; Potency, µM (top dose mostly 46.1 µM), most hits filed as cytotoxic; AID 1347075; note: % is set by controls: 0 for no effect and ±100 for the full control effect; nearly all actives have a fitted effect of over 60% in size
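Parental KB-3-1 adenocarcinoma cells in phenol-red-free DMEM with 10% FBS were pin-treated with compounds at several concentrations, incubated 72 h at 37 °C, and viability read by CellTiter-Glo luminescence; concentration-effect curves were fitted after normalization.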
HT1080 IDH1KD tx = HT-1080 IDH1 knockdown cell toxicity (counter line). HT-1080 IDH1 knockdown viability, ATP luminescence, 48 h. Potency, µM (doses to about 46.1 µM), inactives show top-dose activity, negative = toxicity, hits mostly cytotoxic. 360,000 tested, 2% active. AID 686971;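 note: 0% = DMSO wells and -100% = cell-free medium wells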
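In this qHTS, HT-1080 cells depleted of IDH1 are exposed for 48 h at 37 °C to compound titrations. Toxicity is scored from CellTiter-Glo luminescence, with DMSO as full viability and medium alone as none.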
MCF10A rereplic = inducers of DNA re-replication in MCF 10A breast cells; MCF 10A DNA re-replication, Hoechst nuclear intensity, 48 h; Potency, µM (series often up to 46.1 µM), inactives show at the highest dose activity, positive = re-replication, hits mostly activators; 350,000 tested, 2.9% active; AID 624296; note: % of control where 0% means no effect; nearly all actives have a fitted effect of over 50% in size
KB-V1 MDR tox = kills drug-selected multidrug resistant KB-V1 cells; AID 1347076; 400,000 tested, 3.4% active; Potency, µM (highest dose often 46.1 µM), actives largely listed as cytotoxic; KB-V1 MDR cells viability, CellTiter-Glo, 72 h; note: % is set by controls: 0 for no effect and ±100 for the full control effect; nearly all actives have a fitted effect of over 60% in size
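Potencies derive from concentration-effect curves fitted to normalized luminescence (CellTiter-Glo) of KB-V1 cells treated for 72 h at 37 degrees C in phenol-red-free DMEM containing 10% FBS.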
Starred values were filed as active, the others as inactive; i = inactive; ? = inconclusive; · = not tested or not shown; [ ] = remark or other dose. Shown are actives, neighbours in structure and some others; about 8% of the full set was active somewhere. Calls come from the whole dose curve; as a rule, active = well fitted curve in the direction sought with a large enough effect; inconclusive = small, poorly fitted or top-dose-only effect, or another doubt; inactive = no such curve, though single readings can be large; an effect the other way counts as inactive or inconclusive. Potency is the fitted concentration of half-maximal effect.

SMILES	HT1080-NT tox	SW480 rerep	KB-3-1 tox	HT1080 IDH1KD tx	MCF10A rereplic	KB-V1 MDR tox
Cc1ccc(/C=C2\SC(=S)N(CCC(=O)N3CCOCC3)C2=O)cc1	0%	?	12µM*	9%	-2%	?
Cc1ccc(S(=O)(=O)N(C)c2ccc3sc(C)nc3c2)cc1	?	?	i	?	9.2µM*	i
CCOc1ccc(-c2nc(N)ncc2Oc2cccc(OC)c2)c(O)c1	-25%	-2%[9.22 µM]	?	?	30%	?
COc1cccc(C2C(C(=O)Nc3cccnc3)=C(C)Nc3nc(SCc4ccccc4)nn32)c1 (stereo not given)	·	·	i	·	·	i
COc1ccc(OC)c(NS(=O)(=O)c2ccc(NC(=O)c3ccc(NS(C)(=O)=O)cc3)cc2)c1	1%	-98%	16µM*	8%	?	i
COc1cccc(OC)c1C(=O)Nc1ccc(N2CCN(C(=O)c3cccs3)CC2)cc1	16%	-4%	i	0%	-5%	i
CCCCCC(=O)N/N=C/c1ccc([N+](=O)[O-])o1	?	8.9µM*	i	?	28%	i
CSc1nc(C(C)C)ccc1CNC(=O)CC(C)c1ccccc1 (stereo not given)	-4%	9%	i	-12%	?	?
Cc1ccc2oc(-c3cc(NC(=O)Cc4ccccc4)ccc3Cl)nc2c1	·	·	i	·	·	i
Clc1ccc(CN(CC2CCCO2)C(c2cccs2)c2nnnn2C2CCCC2)cc1 (stereo not given)	-17%	28%	?	-13%	?	21µM*
O=C(NCc1cccnc1)c1ccc(COc2ccc(Cl)cc2)cc1	-21%	?	i	?	8%	i
Cc1ccccc1C(=O)Nc1cccc(OCc2cc(=O)n3c4c(sc3n2)CCCC4)c1	·	·	i	·	·	i
Cc1ccc(S(=O)(=O)c2nc(-c3cccs3)oc2SC(C)c2ccccc2)cc1 (stereo not given)	·	·	i	·	·	i
COc1ccc(CCNC(=O)c2cc3n(n2)CCCN(Cc2ccc(C)cc2)C3=O)cc1OC	·	·	i	·	·	i
Cc1ccc(-c2nc3ccccc3c(=O)n2Cc2ccccc2)cc1	7%	0%	i	5%	?	13µM*
Fc1ccc(Cn2cccc2C2=NC(c3ccccc3)CO2)cc1 (stereo not given)	0%	-3%	i	5%	10%	i
O=C(N/N=C/c1ccco1)c1cc(Br)ccc1OCc1ccccc1	12%	1%	i	4%	22%	i
COc1ccc(/C=C/C(=O)c2c(C)nc3ccccn23)cc1	16%	0%	i	16%	9%	?
Cc1ccc(NC(=O)CN2C(=O)S/C(=C\c3ccc(-c4cccc(C(=O)O)c4C)o3)C2=O)cc1C	?	?	i	-12%	13µM*	i
COc1ccc(N2CCN(CNC(=O)c3ccccc3)CC2)cc1	-4%	-1%	i	-6%	0.92µM*	i
O=C(Nc1ccc(N2CCN(C(=O)c3ccccc3)CC2)cc1)c1ccc([N+](=O)[O-])o1	7.3µM*	-15%	i	?	?	?
CCOC(=O)Cn1nc(Cc2ccccc2)c2ccccc2c1=O	-5%	-8%	i	-3%	3%	i
Cc1ccccc1-n1c(SCC(=O)c2c(N)n(C)c(=O)n(C)c2=O)nc2sc3c(c2c1=O)CCCC3	-3%	-11%	?	-22%	?	23µM*
O=P(O)(CCc1ccncc1)CN1CCCCC1	?	?	i	23%	5.8µM*	i
COc1ccc(CNC(=O)c2cc3c(=O)n(Cc4cccs4)ccc3nc2C)cc1	·	·	18µM*	·	·	i
SMILES	HT1080-NT tox	SW480 rerep	KB-3-1 tox	HT1080 IDH1KD tx	MCF10A rereplic	KB-V1 MDR tox
CCc1ccc(NC(=O)c2ccc(S(=O)(=O)NCc3cccnc3)cc2)cc1	-16%	11%	i	1%	?	i
O=C(COc1ccc(-n2ccnc2)cc1)Nc1cccc(F)c1	?	-18%	?	?	-3%	?
CCOc1ccc(Nc2oc(-c3ccco3)nc2C#N)cc1	-21%	-2%	i	?	?	i
Cc1ccc(CNC(=O)CCCCCn2c(=O)c3sccc3n(CC(=O)N(C)c3ccccc3)c2=O)cc1	·	·	i	·	·	i
Cc1ccc2[nH]c(-c3cccc(F)c3)cc(=O)c2c1	1.6µM*	0.82µM*	0.41µM*	1.5µM*	1.2µM*	i
CCCCCCCCN1C(=O)[C@H](CC(=O)NCc2cccc3ccccc23)C[C@@]2(C(=O)OCC)CCC=C12	?	·	i	?	·	?
Cc1cccc(-c2cc3nc(C)cc(NCCCN(C)C)n3n2)c1	?	17%	i	?	?	i
Cc1ccsc1/C=N/Nc1nc(=O)[nH]nc1C	23µM*	6.5µM*	?	21µM*	-3%	?
COc1cc(CNc2ncnc3c2ncn3[C@H]2CN(Cc3ccc4c(c3)OCO4)C[C@@H](CO)O2)cc(OC)c1OC	-2%	·	i	20%	·	i
COc1ccc(Cl)cc1NC(=O)c1ccc2c(c1)CCN2S(C)(=O)=O	·	·	i	·	·	i
Cc1ccc(C(=O)NC(C#N)=C(Cl)Cl)cc1	6.5µM*	?	?	21µM*	9.2µM*	i
CCOc1ccc(-c2cnc3n2CCC3)cc1	-2%	9.2µM*	?	-1%	9%	?
CCCn1c(=O)c(C(=O)NNS(=O)(=O)c2ccc(Cl)cc2)c(O)c2ccccc21	2%	-3%	i	1%	15µM*	?
CC(=O)c1ccc(NS(=O)(=O)c2cc3c(cc2C)N(C)CCO3)cc1	?	0%	i	16µM*	0%	i
CCOC(=O)CN(C)C(=O)C1CCCN1C(=O)OC(C)(C)C (stereo not given)	1%	-33%[9.22 µM]	i	1%	-3%	i
CC1CN(CC(O)COc2ccc(C(C)C)cc2)CC(C)O1 (stereo not given)	-1%	-7%	i	2%	19%	i
CCOC(=O)c1c(C)n(C)c2ccc(OCC(O)Cn3nc(C)c(Br)c3C)cc12 (stereo not given)	-4%	9%	?	-1%	15µM*	?
COc1ccc(C(=O)N2CCOC2CNC(=O)C(=O)NCc2ccc(C)cc2)cc1 (stereo not given)	3%	·	i	2%	·	?
CCn1c(SCc2c(Cl)cccc2Cl)nc2nc3c(cc2c1=O)CCCC3	6%	?	i	-2%	23µM*	i
